Among the data in PMC12136788 are binding signal values, retold here.

Positions count from the first letter of the chain named. Whole data set: some 24,000 sequences, median “enrichment r” near 0.99, cut for the highest 2% near 3.7. What follows is part of a selection rich in the highest values, with near analogues and random picks from the rest.

First the molecules themselves.
B1: chr8:74858975:74858976:-_ENSG00000154582_ENST00000284811|hu_hu|FALSE|FALSE (ssRNA)
RNA: GGGAGUUCUACAGUCCGACGAUCAACCUUGUACGUAAAAUACAUGCAUACUUUCGAUAGCACAUGUGAAGGUAUCUCUCUAAAAUUGACCUCAUUGGUUUCGUUCUCAGCAAACUGACCUGGGCCACUCAACAUGGCUUUUAUCAACAGAGGAUUGAGCAUCA
B2: chr11:100882373:100882374:+_ENSMUSG00000019302_ENSMUST00000044721|mus_mus|mus_mus_mus_hu_True|38_68 (ssRNA)
RNA: GGGAGUUCUACAGUCCGACGAUCUUCCUGGUUUGUGUUGAUUUCCUUCAGUUCAUUUUCAAUCUUCUCGAAAUUGGCCUCUAAGUCAAUCAUGUCCCGAGGGAAGGGAACCUCUGGGUUUUCACCGGUGUCCAUAAUCGGAAUCAACAGAGGAUUGAGCAUCA
B3: chr17:56552419:56552420:-_ENSMUSG00000013236_ENSMUST00000086828|mus_mus|mus_mus_mus_hu_False|58_98 (ssRNA)
RNA: GGGAGUUCUACAGUCCGACGAUCAAAAAAUACACUAUAAAAAAAAAAUGAAAUGUCACGGGAUACAGUUACACUGACACUAUUAAAAGAAAGCUGGAUUCUGGUCCCAGCCCAGUGUCCCCAGGCUGCAGAGCGGGGAGGAGCCAACAGAGGAUUGAGCAUCA
B4: chr17:56552419:56552420:-_ENSMUSG00000013236_ENSMUST00000086828|mus_mus|mus_mus_mus_hu_False|58_58 (ssRNA)
RNA: B3 RNA with A38U, A39U
B5: 105548853_105553245_153_3pUTR_ENSMUSG00000068798_ENSMUST00000090678|mouse|control|control (ssRNA)
RNA: GGGAGUUCUACAGUCCGACGAUCAUUUUUCAACAAAAAUCCCCUGAACAAACUGAACUGUCAGAGCAGACUUCCCCACGCCUCCUGAACCAAGGACUACUAGCUUGUACUCACGCAUGAUGCGCUCUGUUUAAAUAUUGACAACAACAGAGGAUUGAGCAUCA
B6: chr10:112362630:112362631:-_ENSMUSG00000074748_ENSMUST00000099276|mus_mus|motif|central (ssRNA)
RNA: GGGAGUUCUACAGUCCGACGAUCGGAUUACUUAUUAAAAAAUAAGAAUCUCCAAAACAAAGGACAGUGGUGAAUUUCAAACGGCCCUCCCCCAAUGAUCCCAGCAUGCGAUAAUGCCAGGUAGUGGCCCCUGGGCAUGCGAUGCAACAGAGGAUUGAGCAUCA
B7: chr2:4828950:4828951:+_ENSMUSG00000026662_ENSMUST00000115019|mus_mus|FALSE|FALSE (ssRNA)
RNA: GGGAGUUCUACAGUCCGACGAUCAAAAUCUAGUCUCCCCCAAUAAAUUGUAUUUUAGGCAAAAUCCUCCCAAAUGCUUCUAAAAUAAUACUAAAAAGGGCAUCUGAUUAUACAAGAGCAAUUAAAAAAAUUAAAUAUUUAUUUCAACAGAGGAUUGAGCAUCA
B8: chr16:14299702:14299703:-_ENSMUSG00000022677_ENSMUST00000023357|mus_mus|motif|central (ssRNA)
RNA: GGGAGUUCUACAGUCCGACGAUCCUCAAUUCAGAGUCCCUCUCCCCAAAUGACUCUAGCUUGUAUCAAGUUGAUAUAAAACGGGCCAGGGCAGGCAAUAAUAAUUCAGGUAUUUUUUAAAAAAUCAAACUUCAUAUAAAUUAACAACAGAGGAUUGAGCAUCA
B9: chr16:14299702:14299703:-_ENSMUSG00000022677_ENSMUST00000023357|mus_mus|FALSE|FALSE (ssRNA)
RNA: B8 RNA with G82U, G83A
B10: 75889693_75893847_892_3pUTR_ENSG00000185009_ENST00000355264|human|control|control (ssRNA)
RNA: GGGAGUUCUACAGUCCGACGAUCCAGAUAGUUUAAUGCAAGCAUCAAUGACCCCCUGAAUUUCUGCAAAGACUGUAGAUCCUGAUUUAUCUAUAAUUGCGUCUAUUUCUUCAACAACAUCAAAAUAGGCUUCAUUGUUUGUGUCAACAGAGGAUUGAGCAUCA
B11: chr2:4828950:4828951:+_ENSMUSG00000026662_ENSMUST00000115019|mus_mus|motif|central (ssRNA)
RNA: B7 RNA with U80G, A81G
B12: chr5:31803264:31803265:+_ENSMUSG00000064037_ENSMUST00000076949|mus_mus|FALSE|FALSE (ssRNA)
RNA: GGGAGUUCUACAGUCCGACGAUCUGGAAAUGAGGAAGCCAGGGCCUCAGUGAUGAUUGUCCCUGAAGCUGACCAGGUAAAUACUUCAAUCUGUCCAGGUGUGUCAAUCAAGACAUAUCUGAAUGUGUUCUGGGCCUUCUCAAUCAACAGAGGAUUGAGCAUCA
B13: 64960267_64960387_5255_CDS_ENSG00000171988_ENST00000542921|human|control|control (ssRNA)
RNA: GGGAGUUCUACAGUCCGACGAUCUGAGUGAGCUGGUUCUUCUCCUUUUUUACUGCGAAUAAGUCUACAUUCUCGACACUUUUGUAAAUUAGGCCCUAUCUCACAGCAGGAGUCAUCCUGUAAAAAGGAUUCCCCAGUUUGCUUCAACAGAGGAUUGAGCAUCA
B14: chr4:76721835:76721836:+_ENSG00000138768_ENST00000264904|hu_mus|hu_hu_hu_mus_True|98_108 (ssRNA)
RNA: GGGAGUUCUACAGUCCGACGAUCGUUGGCUGGGGUUUCUGAGAUGCCUCUGGAAUAUAACUCAUGUUUGCUAAUAAAUCCUAGUUUCUCUAUGAAAUUCUCUUUGCCAAUCCUCUUCUCUAUUAGUUGCUUUAGUUUCUCUUUCAACAGAGGAUUGAGCAUCA
B15: chr1:241675328:241675329:-_ENSG00000091483_ENST00000366560|hu_hu|FALSE|FALSE (ssRNA)
RNA: GGGAGUUCUACAGUCCGACGAUCGCUUUUAUUAACAUGAUCGUUGGGAUGCACAGGUAUCUUGCUGCCAAGUUCACCUCCUAACAUUUCAAUUGCUCUAUUGCUAAUGACUUCAUUUACAUUCAUAUUUGUCUGAGUUCCUGACAACAGAGGAUUGAGCAUCA
B16: 21460886_21461006_6735_CDS_ENSMUSG00000042453_ENSMUST00000161356|mouse|control|control (ssRNA)
RNA: GGGAGUUCUACAGUCCGACGAUCAGGAUUUUUGGUGCUUAUUUUACAGGUUGGCCCAGAGUAGCCCGGGUCACAUAUACACUUGGUUCCAUUGAUGCAGCUCCCGUGCCCAUAGCACAUCUCUUCACACUGGGGACCAAUGUACAACAGAGGAUUGAGCAUCA
B17: chr10:121586544:121586545:+_ENSG00000198825_ENST00000369080|hu_mus|motif|central (ssRNA)
RNA: GGGAGUUCUACAGUCCGACGAUCCGACUGCCUAAUCGAGGUGCUGACACAAUAAUCCCACAGCUUGGGAGAAUGUAAUCGGUUGGCCCUACGCUCUCUAAAGAAUUGGCUAGCUGCUUGUCUUCCUCCGACUUAGAAUUUGUACAACAGAGGAUUGAGCAUCA
B18: chr2:153237265:153237266:-_ENSMUSG00000061411_ENSMUST00000109784|mus_mus|mus_mus_mus_hu_False|78_98 (ssRNA)
RNA: GGGAGUUCUACAGUCCGACGAUCAAAAAAAAAAAAAGAAAAGUGUCCUUGUGCCCAAAGUCUCAGAUGCUUGGAGUGUGGCUAGAAACAGCUCUUUUGGAUCCCACCUCUUUCAAAAACAAAAUGUACCAACUGGUGAGGCAGCAACAGAGGAUUGAGCAUCA
B19: 112580157_112582736_3545_CDS_ENSG00000153107_ENST00000341068|human|control|control (ssRNA)
RNA: GGGAGUUCUACAGUCCGACGAUCCAAAUCUCUUAAAGUGAAUCCUACAUUAGUCAUCCAGACAACCAAUCUUUCAGCUAGACUAGAAACAGAUGUAGAAUGCCUGAAACUAAACCUGUUUUCCUCUUGUUCUACUUGCAACUUCAACAGAGGAUUGAGCAUCA
B20: chr2:153237265:153237266:-_ENSMUSG00000061411_ENSMUST00000109784|mus_mus|mus_mus_mus_hu_False|78_108 (ssRNA)
RNA: B18 RNA with A32G, G37A
B21: chr2:153237265:153237266:-_ENSMUSG00000061411_ENSMUST00000109784|mus_mus|mus_mus_mus_hu_False|78_78 (ssRNA)
RNA: B18 RNA with G37A
B22: chr2:153237265:153237266:-_ENSMUSG00000061411_ENSMUST00000109784|mus_mus|FALSE|FALSE (ssRNA)
RNA: GGGAGUUCUACAGUCCGACGAUCAAAAAAAAGAAAAGAAAAGUGUCCUUGUGCCCAAAGUCUCAGAUGCUUGGAGUGCAGCUAGAAACAGCUCUUUUGGAUCCCACCUCUUUCAGAAAACAGUGUACCAACUGGUGAGGCAGGCAACAGAGGAUUGAGCAUCA
B23: chr2:153237265:153237266:-_ENSMUSG00000061411_ENSMUST00000109784|mus_mus|mus_mus_mus_hu_False|28_78 (ssRNA)
RNA: B18 RNA with G37A, A115G
B24: chr2:153237265:153237266:-_ENSMUSG00000061411_ENSMUST00000109784|mus_mus|mus_mus_mus_hu_False|58_78 (ssRNA)
RNA: B18 RNA with G37A, U78C, G79A

For this assay, the target named is T1, UNK ZnF1-3 (human, UniProt Q9C0B0 31-174).
T1 sequence: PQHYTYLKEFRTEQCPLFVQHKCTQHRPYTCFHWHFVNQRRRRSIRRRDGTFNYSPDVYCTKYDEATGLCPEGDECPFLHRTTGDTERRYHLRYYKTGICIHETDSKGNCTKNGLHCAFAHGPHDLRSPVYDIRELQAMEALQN
As to the kind of experiment: nsRBNS (natural sequence RNA bind-n-seq); RBNS binding buffer (assumed for nsRBNS): 25 mM Tris pH 7.5, 150 mM KCl, 3 mM MgCl2, 0.01% Triton X-100, 500 ug/ml BSA, 20 U/ml SUPERase-In, 4 C; UNK is unkempt and MSI1 is Musashi-1; names of the RNAs are library labels; protein concentration not given here; high values mean tight binding.
In turn, B1 came in with a binding signal of 0.5 enrichment R.

Consider B2, for which the binding signal was 0.443 enrichment R.

Turning to B3, the binding signal was 8.92 enrichment R.

As for B4, the binding signal amounted to 3.59 enrichment R.

Consider B5, for which the binding signal came out at 1.18 enrichment R.

Molecule B6 returned a binding signal of 0.719 enrichment R.

Molecule B7 yielded a binding signal of 4.12 enrichment R.

In the case of B8, the binding signal is 3.78 enrichment R.

B9: the binding signal was found to be 3.28 enrichment R.

B10 came in with a binding signal of 0.939 enrichment R.

With B11, the binding signal was found to be 14.3 enrichment R.

Molecule B12 registered a binding signal of 0.591 enrichment R.

Turning to B13, the binding signal was 0.8 enrichment R.

B14 yielded a binding signal of 0.409 enrichment R.

Turning to B15, the binding signal worked out at 0.465 enrichment R.

The molecule B16 returned a binding signal of 0.458 enrichment R.

B17: the binding signal was determined as 1.12 enrichment R.

As for B18, the binding signal stood at 4.81 enrichment R.

The molecule B19 showed a binding signal of 0.842 enrichment R.

In the case of B20, the binding signal amounted to 3.65 enrichment R.

As to B21, the binding signal was 5.71 enrichment R.

In turn, B22 registered a binding signal of 1.55 enrichment R.

Take B23: the binding signal was 4.56 enrichment R.

B24 gave a binding signal of 6.45 enrichment R.
